Compound activity deposited in PubChem by National Center for Advancing Translational Sciences (NCATS).
FBPA Giardia inh: qHTS Assay for Inhibitors of Fructose-1,6-bisphosphate Aldolase from Giardia Lamblia; 0.71% of 290,000 active; A8B2U2; Potency, µM (titrated, usually from 59.6 µM), hits mostly inhibitors; purified Giardia FBPA; further: nearly all actives have a fitted effect of over 55% in size
Target sequence (A8B2U2 whole entry, looked up): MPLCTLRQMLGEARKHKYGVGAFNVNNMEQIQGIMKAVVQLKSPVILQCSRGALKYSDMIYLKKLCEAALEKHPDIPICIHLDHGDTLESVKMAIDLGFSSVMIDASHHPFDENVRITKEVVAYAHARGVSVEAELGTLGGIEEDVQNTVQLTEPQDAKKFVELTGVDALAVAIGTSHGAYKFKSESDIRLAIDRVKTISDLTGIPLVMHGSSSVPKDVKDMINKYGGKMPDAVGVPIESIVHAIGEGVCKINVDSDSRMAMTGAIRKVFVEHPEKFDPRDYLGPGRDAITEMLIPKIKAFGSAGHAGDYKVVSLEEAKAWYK
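Giardia FBPA (40 nM reagent) was preincubated 10 min at RT with compound (up to 57.5 uM final), then substrate plus GAPDH/TPI/NAD/arsenate coupling system with diaphorase/resazurin was added; resorufin fluorescence (525/598 nm) was read after 20 min.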
Shiga toxin inh: A qHTS for Small Molecule Inhibitors of Shiga Toxin | AID 2315, 2010 | 9.2% of 290,000 active | inhibition, % at 38.7 µM | Vero cells, Shiga toxin protein synthesis inhibition reporter; in the data active means inhibition mostly above about 28%, no sharp cut-off; inactive means mostly below about 43%
LmPK inhibitor: qHTS Assay for Inhibitors of Leishmania Mexicana Pyruvate Kinase (LmPK); Potency, µM (series often up to 57.5 µM), hits mostly inhibitors; Q27686; 0.37% of 290,000 active; purified LmPK, Kinase-Glo ATP luminescence, 1 h
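Pyruvate kinase activity monitored as ATP production (luciferase luminescence). Conditions: 0.1 nM enzyme, 0.5 mM PEP, 0.1 mM ADP, 1 h, RT; normalized against uninhibited and no-enzyme wells.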
CHX counter: Cycloheximide Counterscreen for Small Molecule Inhibitors of Shiga Toxin | cell reporter, cycloheximide protein synthesis inhibition counterscreen | max response, % | 12% of 300,000 active; in the data active means max response mostly above about 13%, no sharp cut-off; inactive means mostly below about 14%; further: read at 38.3 µM for the half of the compounds with a filed dose
Tb PYK inh: qHTS of Trypanosoma Brucei Inhibitors; pyruvate kinase (Trypanosoma brucei), Q57TT1; 0.12% of 410,000 active; Potency, µM (top dose mostly 76.8 µM), actives largely listed as inhibitors; TbPYK enzyme, Kinase-Glo Plus ATP luminescence, 45 min; further: nearly all actives have a fitted effect of over 50% in size
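Readout: single end-point luminescence (Kinase-Glo Plus, 10 min). Reaction conditions were TbPYK/substrate plus 130 uM ADP, 45 min at RT, pH 7.2 TEA buffer. No-enzyme wells served as controls, and data were normalized before concentration-response fitting.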
RE007 growth inh: qHTS Assay for Inhibitors of the HIV-1 protein Vpr | S. pombe RE007 Vpr strain, BacTiter-Glo ATP luminescence, 24 h | Potency, µM (top dose mostly 92.2 µM), most hits filed as inhibitors | 0.21% of 360,000 active; active means well fitted falling curve with a large enough effect; inconclusive means small, poorly fitted or top-dose-only effect; inactive means no such curve, though single readings can be large or run the other way; further: nearly all actives have a fitted effect of over 50% in size
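Fission yeast RE007 carrying one integrated HIV-1 vpr copy, seeded at OD 0.01 in PMG+AL medium with 23 nL pinned compound. Grown 24 h at 30 degrees; viability read by BacTiter-Glo luminescence after 5 min.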
Large screens that a line does not name were inactive. The entries come from a sample that favours hits as a whole. Unless noted, the call rests on the fitted dose curve; in most records, active means well fitted curve in the direction sought with a large enough effect; inconclusive means small, poorly fitted or top-dose-only effect, or another doubt; inactive means no such curve, though single readings can be large; an effect the other way counts as inactive or inconclusive.

CCCCOc1ccc(C(=O)N2CCC(c3nc4ccccc4o3)CC2)cc1	none (no result: FBPA Giardia inh, Shiga toxin inh, LmPK inhibitor, CHX counter, RE007 growth inh)
COc1cc(CC(=O)Nc2ccc3c(c2)CCC3)cc(OC)c1OC	none
CCC(=O)Nc1cccc(-c2cn3cccc(C)c3n2)c1	Shiga toxin inh 54, CHX counter 39
C=CCSc1nnc2c(n1)OC=Nc1ccccc1-2	LmPK inhibitor 25µM, RE007 growth inh inconclusive
COc1ccc(C(=O)NCC(c2ccc(N(C)C)cc2)N2CCc3ccccc32)cc1OC (centres undefined)	none (no result: FBPA Giardia inh, Shiga toxin inh, LmPK inhibitor, CHX counter, RE007 growth inh)
COc1cccc2cc(C(=O)NC3CC4CCC3C4)oc12 (centres undefined)	CHX counter 14.0
Cc1ccc(-n2ncc3c(NCCC4=CCCCC4)ncnc32)cc1	none (no result: FBPA Giardia inh, Shiga toxin inh, LmPK inhibitor, CHX counter, RE007 growth inh)
CC(C)Oc1cccc(C(=O)NC2=NCCS2)c1	Shiga toxin inh 107.5, CHX counter 55.3
Clc1nccnc1N/N=C/c1ccc(Br)cc1	FBPA Giardia inh inconclusive, Shiga toxin inh 40, LmPK inhibitor 18µM, CHX counter 40, Tb PYK inh inconclusive
Cc1cc(NC(=O)c2cc3ccccc3o2)ccc1NC(=O)c1ccccc1	CHX counter 12.7
Cc1ccc(Nc2nc(N)nc(COC(=O)c3ccc(Br)o3)n2)cc1	none (no result: FBPA Giardia inh, Shiga toxin inh, LmPK inhibitor, CHX counter)
O=C(Nc1ccc2nc(-c3ccc4nc[nH]c4c3)[nH]c2c1)c1cccs1	none
CC(=O)Nc1ccc(NC(=O)c2ccc(-c3ccc([N+](=O)[O-])cc3)o2)cc1	none
O=C(CCS(=O)(=O)c1cc(Br)cc2c1N(C(=O)C1CC1)CC2)N1CCN(c2ccc(F)cc2)CC1	none (no result: FBPA Giardia inh, Shiga toxin inh, LmPK inhibitor, CHX counter, RE007 growth inh)
Clc1ccc(-c2noc3ncnc(NCCc4ccccc4)c23)cc1	none (no result: FBPA Giardia inh, Shiga toxin inh, LmPK inhibitor, CHX counter, RE007 growth inh)
Cc1ccc(C)c(NC(=O)CN(C)C(=O)c2ccc(-c3ccc(Cl)cc3)o2)c1	none (no result: FBPA Giardia inh, Shiga toxin inh, LmPK inhibitor, CHX counter)
COc1ccc(N2CCN(C(=O)c3ccc(NS(=O)(=O)c4ccccc4)cc3)CC2)cc1	CHX counter 20
COc1ccc(/C=N/NC(=O)CN2CCSCC2)cc1C	CHX counter 18
CCOC(=O)C(C)Sc1ncc(-c2ccccc2)cn1 (centres undefined)	Shiga toxin inh 70, CHX counter 58
Cc1ccc(N/N=C(\Cc2nc3ccccc3[nH]2)c2ccccc2)cc1	Shiga toxin inh 48, CHX counter 35
CCOc1ccccc1NC(=O)CN1C(=O)CC(c2ccco2)Sc2ccccc21 (centres undefined)	none (no result: FBPA Giardia inh, Shiga toxin inh, LmPK inhibitor, CHX counter, RE007 growth inh)
Cc1ccc(C(=O)N/N=C\c2ccc[nH]2)cn1	CHX counter 19
N#Cc1c(NC(=S)NC(=O)c2ccccc2)sc2c1CCCC2	Shiga toxin inh 35.1, CHX counter 33.7
Cc1cc2nc(-c3ccc(SCC(=O)N4CCc5ccccc54)nc3)[nH]c2cc1C	CHX counter 43
CCN1C(=O)[C@H]2[C@H]3CN=C(SCc4ccc(C)cc4)N3[C@@](C)(C(=O)OC)[C@H]2C1=O	none (no result: FBPA Giardia inh, Shiga toxin inh, LmPK inhibitor, CHX counter)
CC(=O)Nc1ccc(S(=O)(=O)N2CCC(c3nnnn3-c3ccccc3)CC2)cc1	none (no result: FBPA Giardia inh, Shiga toxin inh, LmPK inhibitor, CHX counter, RE007 growth inh)
CN(Cc1ccccc1)S(=O)(=O)c1nnc(NC(=O)c2cccc(Cl)c2)s1	none (no result: FBPA Giardia inh, Shiga toxin inh, LmPK inhibitor, CHX counter, RE007 growth inh)
Cc1ccn2cc(-c3ccc(Br)cc3)nc2c1	Shiga toxin inh 21.9, LmPK inhibitor inconclusive, CHX counter 38.3, RE007 growth inh inconclusive
Cc1ccc(-c2nnc(SCC(=O)NCCC(C)C)nc2-c2ccc(C)cc2)cc1	none (no result: FBPA Giardia inh, Shiga toxin inh, LmPK inhibitor, CHX counter, RE007 growth inh)
CC(=O)N1CCCc2cc(S(=O)(=O)N(C)CC(=O)Nc3cccc(C)c3C)ccc21	none (no result: FBPA Giardia inh, Shiga toxin inh, LmPK inhibitor, CHX counter, RE007 growth inh)
COc1ccccc1CNC(=O)Cn1cc(Br)ccc1=O	none
COC(=O)c1ccc(NC2=C(Cl)C(=O)OC2OC(=O)c2ccccc2)cc1 (centres undefined)	CHX counter 42
O=C(CCCN1C(=O)C(c2ccccc2)Oc2cccnc21)Nc1ccc(Br)cc1F (centres undefined)	none (no result: FBPA Giardia inh, Shiga toxin inh, LmPK inhibitor, CHX counter, RE007 growth inh)
COc1ccccc1N=Nc1[nH]c2ccc(C)cc2c1O	Shiga toxin inh 32, CHX counter 22, Tb PYK inh inconclusive
Cc1ccc(/C=C/C(=O)c2nc3ccccc3[nH]2)cc1	Shiga toxin inh 67.6, CHX counter 44.5
CC(=O)c1ccccc1OCCOc1ccccc1C(C)=O	none
